These results are taken from ChEMBL document CHEMBL3988442, “University of Dundee, Small-Polar-MMV Screening Library” (2021).

Holding throughout (parameters): scale not given: direction of the effect not stated beside the values
Assay [1] has as its target Protein translocase subunit SecA (Escherichia coli (strain K12)) (UniProt P10408). Description: Assay to Identify E. coli SecA ATPase Inhibitors. Format: functional. The following applies: 30 µM.
The target in assay [2] is T1, Ubiquitin-activating enzyme e1, putative (Leishmania donovani (strain BPK282A1)) (UniProt E9BSI1).
T1 sequence (whole entry): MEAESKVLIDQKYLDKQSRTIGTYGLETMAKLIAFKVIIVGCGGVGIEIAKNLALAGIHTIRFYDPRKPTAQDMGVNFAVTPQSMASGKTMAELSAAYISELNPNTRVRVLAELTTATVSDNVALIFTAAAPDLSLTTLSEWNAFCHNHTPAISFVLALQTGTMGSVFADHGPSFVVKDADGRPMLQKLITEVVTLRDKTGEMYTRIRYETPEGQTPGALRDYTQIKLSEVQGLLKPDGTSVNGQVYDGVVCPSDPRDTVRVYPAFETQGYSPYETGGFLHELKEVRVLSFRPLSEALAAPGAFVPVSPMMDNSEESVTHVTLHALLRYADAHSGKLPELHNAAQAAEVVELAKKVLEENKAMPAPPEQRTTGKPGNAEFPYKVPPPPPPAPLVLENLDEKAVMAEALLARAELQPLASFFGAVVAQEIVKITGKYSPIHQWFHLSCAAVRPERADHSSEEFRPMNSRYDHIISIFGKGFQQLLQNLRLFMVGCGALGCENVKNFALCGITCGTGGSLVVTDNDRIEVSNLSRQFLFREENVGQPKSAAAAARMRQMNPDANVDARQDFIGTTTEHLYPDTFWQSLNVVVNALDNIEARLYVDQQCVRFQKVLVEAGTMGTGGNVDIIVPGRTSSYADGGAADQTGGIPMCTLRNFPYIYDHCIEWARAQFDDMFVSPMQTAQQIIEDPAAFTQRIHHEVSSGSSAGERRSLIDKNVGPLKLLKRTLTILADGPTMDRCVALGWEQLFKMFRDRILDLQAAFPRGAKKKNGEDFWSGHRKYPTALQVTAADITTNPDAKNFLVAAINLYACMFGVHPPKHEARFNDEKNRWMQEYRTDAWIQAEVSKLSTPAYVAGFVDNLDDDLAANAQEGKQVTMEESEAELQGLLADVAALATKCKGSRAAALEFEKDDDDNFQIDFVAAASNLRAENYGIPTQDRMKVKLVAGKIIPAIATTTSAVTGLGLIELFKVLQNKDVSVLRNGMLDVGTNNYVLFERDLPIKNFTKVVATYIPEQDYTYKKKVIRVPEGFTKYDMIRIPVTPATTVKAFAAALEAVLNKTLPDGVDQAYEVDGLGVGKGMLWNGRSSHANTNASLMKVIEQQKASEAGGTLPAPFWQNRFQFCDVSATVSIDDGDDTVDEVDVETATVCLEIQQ
Description: Leishmania donovani Ubiquitin Activating Enzyme (LdE1). Format: functional. The following applies: 30 µM.

Assay [3] deals with Sialic acid-binding Ig-like lectin 9 (Homo sapiens) (UniProt Q9Y336). Description: Hs-Siglec9 ALPHAscreen SOP 20170721. Particulars: 10 µM.
Another assay deals with Trypanosoma cruzi. The assay can be described thus: Trypanosoma cruzi phosphomannomutase and mannose-1-phosphate guanylyltransferase assay. The assay is classed as functional. The following applies: 10 µM.
Assay [4] has as its target T2, Arginase-2, mitochondrial (Homo sapiens) (UniProt P78540).
T2 sequence (whole entry): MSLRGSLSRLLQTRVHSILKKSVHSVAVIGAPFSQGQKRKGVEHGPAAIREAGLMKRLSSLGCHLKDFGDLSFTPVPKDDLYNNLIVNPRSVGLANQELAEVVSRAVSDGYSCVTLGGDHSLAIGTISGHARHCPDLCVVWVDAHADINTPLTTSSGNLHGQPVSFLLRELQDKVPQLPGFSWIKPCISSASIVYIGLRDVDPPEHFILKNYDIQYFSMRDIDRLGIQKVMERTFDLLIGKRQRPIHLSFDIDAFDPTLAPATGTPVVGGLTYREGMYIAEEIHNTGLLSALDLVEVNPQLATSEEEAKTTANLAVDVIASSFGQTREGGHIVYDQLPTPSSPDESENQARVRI
The assay can be described thus: in vitro enzyme assay to detect the production of urea directly proportional to the activity of Arginase II. Also: in the data most compounds retested in dose-response had high values. Particulars: 33.3 µM. Format: functional.

Assay [5] addresses T3, Proteasome subunit beta (Trypanosoma cruzi) (UniProt O96673).
T3 sequence (whole entry): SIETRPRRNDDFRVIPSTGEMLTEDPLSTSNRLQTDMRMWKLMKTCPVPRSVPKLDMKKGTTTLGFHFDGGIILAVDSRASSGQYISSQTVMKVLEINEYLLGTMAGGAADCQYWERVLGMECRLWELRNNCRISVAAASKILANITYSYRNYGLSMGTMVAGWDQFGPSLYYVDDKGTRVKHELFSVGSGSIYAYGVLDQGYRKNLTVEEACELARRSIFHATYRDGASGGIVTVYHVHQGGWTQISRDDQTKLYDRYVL
Description: Trypanosoma cruzi proteasome chymotrypsin-like activity (TcProtChymo) assay. Also: in the data most compounds retested in dose-response had high values. Particulars: 9.37 µM. The assay is classed as functional.

The next assay is filed under the species Homo sapiens. The assay can be described thus: To identify inhibition of the IFN signalling (Jak-Stat) pathway via expression of an eGFP reporter gene under the control of an IFN-stimulated response element (ISRE) containing MxA promoter. Format: functional. Particulars: 30 µM. A general note: Reporter assays use an easily measured gene product as a stand-in for the process of interest.

In assay [6] the target is T4, Tyrosyl-tRNA synthetase, putative (Trypanosoma cruzi (strain CL Brener)) (UniProt Q4DSP6).
T4 sequence (whole entry): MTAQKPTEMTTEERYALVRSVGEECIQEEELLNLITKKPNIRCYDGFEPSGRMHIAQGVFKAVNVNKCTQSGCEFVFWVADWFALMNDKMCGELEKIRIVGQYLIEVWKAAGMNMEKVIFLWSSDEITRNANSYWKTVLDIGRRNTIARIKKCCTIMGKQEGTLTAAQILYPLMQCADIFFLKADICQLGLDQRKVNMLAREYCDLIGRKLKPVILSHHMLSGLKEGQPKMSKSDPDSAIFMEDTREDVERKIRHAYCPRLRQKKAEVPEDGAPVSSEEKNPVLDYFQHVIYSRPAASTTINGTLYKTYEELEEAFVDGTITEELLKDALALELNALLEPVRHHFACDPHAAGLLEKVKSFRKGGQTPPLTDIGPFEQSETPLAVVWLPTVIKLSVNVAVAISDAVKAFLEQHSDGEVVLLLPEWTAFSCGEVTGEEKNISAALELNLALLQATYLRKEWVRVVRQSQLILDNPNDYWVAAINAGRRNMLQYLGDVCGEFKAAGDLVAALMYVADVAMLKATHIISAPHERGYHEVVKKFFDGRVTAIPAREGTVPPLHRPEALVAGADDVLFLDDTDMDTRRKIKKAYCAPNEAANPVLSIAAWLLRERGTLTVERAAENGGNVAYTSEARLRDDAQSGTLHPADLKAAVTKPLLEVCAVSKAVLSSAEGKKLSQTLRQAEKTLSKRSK
The assay can be described thus: Trypanosoma cruzi tyrosyl tRNA synthetase (TcYRS) _High Tyrosine SOP. Also: in the data most compounds retested in dose-response had high values. Format: functional. Particulars: 30 µM.

The target of assay [7] is T4, Tyrosyl-tRNA synthetase, putative (Trypanosoma cruzi (strain CL Brener)). Description: Trypanosoma cruzi tyrosyl tRNA synthetase (TcYRS) SOP. Format: functional. The following applies: 30 µM.
In assay [8] the target is Chromo domain-containing protein 1 (Saccharomyces cerevisiae (strain ATCC 204508 / S288c) (Baker's yeast)) (UniProt P32657). Description: ScCHD-1 Enzyme Inhibition Assay. Also: in the data most compounds retested in dose-response had high values. The following applies: 30 µM. Format: functional.

Structures are written as SMILES. For some of these results: Potency and affinity values are given separately.

Sialic acid-binding Ig-like lectin 9 (Homo sapiens), sequence (Q9Y336 whole entry): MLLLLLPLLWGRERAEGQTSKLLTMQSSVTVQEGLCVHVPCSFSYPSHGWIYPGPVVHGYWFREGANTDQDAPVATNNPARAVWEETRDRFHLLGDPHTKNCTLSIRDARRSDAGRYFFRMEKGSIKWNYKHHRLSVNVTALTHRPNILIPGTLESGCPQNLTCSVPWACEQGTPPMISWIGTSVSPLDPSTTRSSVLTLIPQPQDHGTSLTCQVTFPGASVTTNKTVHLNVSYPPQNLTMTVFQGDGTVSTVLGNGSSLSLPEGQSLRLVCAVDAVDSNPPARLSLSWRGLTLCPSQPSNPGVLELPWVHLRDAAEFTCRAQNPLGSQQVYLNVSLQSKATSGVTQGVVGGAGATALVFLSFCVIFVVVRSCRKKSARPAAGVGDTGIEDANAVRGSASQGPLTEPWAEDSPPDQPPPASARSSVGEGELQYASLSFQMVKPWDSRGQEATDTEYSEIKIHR
Chromo domain-containing protein 1 (Saccharomyces cerevisiae (strain ATCC 204508 / S288c) (Baker's yeast)), sequence (P32657 whole entry, the tested form may be a part): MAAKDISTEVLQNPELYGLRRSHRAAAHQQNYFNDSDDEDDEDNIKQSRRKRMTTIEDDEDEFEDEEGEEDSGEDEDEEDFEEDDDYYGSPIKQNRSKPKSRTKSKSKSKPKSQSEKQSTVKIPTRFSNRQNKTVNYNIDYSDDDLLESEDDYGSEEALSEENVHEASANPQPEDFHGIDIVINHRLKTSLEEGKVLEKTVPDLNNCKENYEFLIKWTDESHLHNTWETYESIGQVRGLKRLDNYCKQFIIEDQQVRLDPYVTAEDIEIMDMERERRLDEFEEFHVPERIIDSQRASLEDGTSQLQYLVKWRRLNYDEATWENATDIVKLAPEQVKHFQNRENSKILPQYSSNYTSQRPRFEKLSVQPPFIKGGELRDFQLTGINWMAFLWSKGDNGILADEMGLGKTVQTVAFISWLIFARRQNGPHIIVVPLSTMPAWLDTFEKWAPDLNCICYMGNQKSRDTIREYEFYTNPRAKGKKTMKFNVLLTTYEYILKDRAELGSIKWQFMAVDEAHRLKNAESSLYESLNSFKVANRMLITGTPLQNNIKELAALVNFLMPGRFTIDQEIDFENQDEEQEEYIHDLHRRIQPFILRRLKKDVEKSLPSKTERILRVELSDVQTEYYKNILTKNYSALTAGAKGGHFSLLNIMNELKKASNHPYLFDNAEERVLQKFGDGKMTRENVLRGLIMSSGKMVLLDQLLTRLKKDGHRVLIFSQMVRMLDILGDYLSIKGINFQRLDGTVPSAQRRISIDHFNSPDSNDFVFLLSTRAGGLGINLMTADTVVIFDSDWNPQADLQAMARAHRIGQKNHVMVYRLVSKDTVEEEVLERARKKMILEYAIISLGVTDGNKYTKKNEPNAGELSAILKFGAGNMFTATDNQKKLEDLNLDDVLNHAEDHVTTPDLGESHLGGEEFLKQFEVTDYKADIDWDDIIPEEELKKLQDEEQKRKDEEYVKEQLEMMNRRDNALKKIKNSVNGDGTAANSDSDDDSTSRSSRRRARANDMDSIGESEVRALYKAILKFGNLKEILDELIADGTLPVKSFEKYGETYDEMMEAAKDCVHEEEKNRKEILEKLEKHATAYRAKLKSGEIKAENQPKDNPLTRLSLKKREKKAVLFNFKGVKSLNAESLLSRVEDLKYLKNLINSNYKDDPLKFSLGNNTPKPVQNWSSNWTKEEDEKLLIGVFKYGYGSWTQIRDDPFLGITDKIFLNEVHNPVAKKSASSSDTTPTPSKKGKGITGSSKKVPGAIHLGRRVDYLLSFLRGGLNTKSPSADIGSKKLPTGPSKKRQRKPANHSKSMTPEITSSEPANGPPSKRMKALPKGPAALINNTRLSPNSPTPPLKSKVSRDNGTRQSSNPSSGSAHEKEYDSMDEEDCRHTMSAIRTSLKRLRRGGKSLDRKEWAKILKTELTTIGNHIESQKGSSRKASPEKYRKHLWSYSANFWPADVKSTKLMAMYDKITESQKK
Protein translocase subunit SecA (Escherichia coli (strain K12)), sequence (P10408 whole entry): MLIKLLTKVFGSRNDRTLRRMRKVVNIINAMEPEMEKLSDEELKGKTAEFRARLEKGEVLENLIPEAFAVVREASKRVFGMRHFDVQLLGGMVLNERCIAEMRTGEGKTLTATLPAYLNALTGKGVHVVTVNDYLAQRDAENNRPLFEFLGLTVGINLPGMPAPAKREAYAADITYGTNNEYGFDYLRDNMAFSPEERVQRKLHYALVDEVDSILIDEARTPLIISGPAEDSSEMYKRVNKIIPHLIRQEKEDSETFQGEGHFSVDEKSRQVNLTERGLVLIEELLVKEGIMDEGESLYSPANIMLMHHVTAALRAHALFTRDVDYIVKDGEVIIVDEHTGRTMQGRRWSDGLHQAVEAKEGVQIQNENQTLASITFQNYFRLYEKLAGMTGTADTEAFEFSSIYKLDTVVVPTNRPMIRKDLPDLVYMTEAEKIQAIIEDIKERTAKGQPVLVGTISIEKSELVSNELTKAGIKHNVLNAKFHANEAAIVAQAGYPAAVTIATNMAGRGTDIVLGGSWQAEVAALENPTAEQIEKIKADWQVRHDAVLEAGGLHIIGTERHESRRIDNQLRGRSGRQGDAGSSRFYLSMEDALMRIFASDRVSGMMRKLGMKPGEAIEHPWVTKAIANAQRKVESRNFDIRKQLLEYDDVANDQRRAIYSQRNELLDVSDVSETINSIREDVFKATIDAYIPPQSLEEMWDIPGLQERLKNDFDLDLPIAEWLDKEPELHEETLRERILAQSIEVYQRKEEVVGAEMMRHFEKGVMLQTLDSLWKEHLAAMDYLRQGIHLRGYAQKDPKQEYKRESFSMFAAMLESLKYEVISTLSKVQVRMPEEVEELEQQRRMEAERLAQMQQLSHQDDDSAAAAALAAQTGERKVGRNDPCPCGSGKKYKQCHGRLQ

On to `CN(C)C[C@H]1OC[C@@H]2CCN(S(=O)(=O)c3ccccc3)C[C@@H]21`, for which the Percent Effect in assay [1] was -7.48%; in assay [2], 3.9%; in assay [3] it was 9.94%; with Trypanosoma cruzi it was -4.58%; in assay [4], -5.26%; in assay [5], 7.33%. The Percent Effect in the assay listed under Homo sapiens was 5.69%; in assay [6] it was -2.63%; in [7] it was -5.13%; in [8], -2.54%.
On to `CC(Cn1cccn1)NC(=O)N1CCN(Cc2cccnc2)CC1` (stereo not given), for which the Percent Effect in assay [1] was -6.34%; in assay [2], 7.79%; in assay [3], 1.46%; in the assay with Trypanosoma cruzi, 1.87%; in [4], -1.02%; in assay [5], 11.2%. For the same compound, the Percent Effect in the assay listed under Homo sapiens is -5.12%; in [6], 5.88%; in assay [7], 23.5%; in assay [8], -16.2%.
As for `Cc1nn(-c2ccccc2)cc1C(=O)N1CCCN2CCCC2C1` (stereo not given), the Percent Effect in assay [1] was -4.61%; in assay [2], 10.7%; in assay [3], 5.72%; with Trypanosoma cruzi, -0.201%; in [4] it was 0.887%; in assay [5] it was 7.21%. Moreover, the Percent Effect in the assay filed under Homo sapiens is 3.25%; in assay [6], 7.89%; in assay [7], 12.8%; in assay [8], -14.7%.
For the compound `COc1ncccc1CNC(=O)NCCNC(=O)c1ccco1`, the Percent Effect is -2.62% in [1]; 13.3% in assay [2]; -3.85% in assay [3]; 6.83% with Trypanosoma cruzi; 1.33% in assay [4]; 16% in assay [5]. Also, the Percent Effect in the assay listed under Homo sapiens is 18.4%; in assay [6], 4.74%; in assay [7] it was 12.8%; in assay [8], -6.18%.
As for `CN(C)C(=O)[C@@H]1C[C@@H]2CCN(Cc3ccc4c(c3)OCO4)C[C@@H]2O1`, the Percent Effect in assay [1] is -2.52%; in assay [2] it was -1.3%; in assay [3] it was -0.448%; in the assay with Trypanosoma cruzi it was -1.07%; in [4] it was -2.83%; in assay [5], 6.62%. Also, the Percent Effect in the assay filed under Homo sapiens was -0.537%; in assay [6], -2.63%; in assay [7], -2.56%; in assay [8], -0.196%.
As for `CN(C(=O)Cc1c[nH]c2ccccc12)C1CCN(c2ccccn2)CC1`, the Percent Effect in assay [1] is -4.77%; in assay [2], 2.67%; in assay [3], -1.22%; in the assay with Trypanosoma cruzi it was -3.81%; in [4], 1.77%; in assay [5] it was 4.16%. Further, the Percent Effect in the assay filed under Homo sapiens is 31.5%; in assay [6], 3.68%; in [7], 0%; in assay [8] it was -14.4%.
Consider `CCc1nc(CN2CCCN(C(=O)c3c(C)noc3C)CC2)cs1`, for which the Percent Effect was -2.47% in assay [1]; 10.3% in assay [2]; -1.6% in assay [3]; 0.0939% in the assay on Trypanosoma cruzi; 2.87% in assay [4]; 8.11% in assay [5]. The Percent Effect in the assay listed under Homo sapiens is 13.8%; in assay [6], 3.35%; in [7], 8.43%; in [8], -3.62%.
